Measurements taken from PubChem BioAssay AID662 (National Center for Advancing Translational Sciences (NCATS), 2007).
The whole screen tested about 71,000 compounds, of which about 1,800 (2.5%) were called active. Another 26% or so got no clear call; they are omitted. What follows is part of a selection rich in actives, with near analogues and random picks from the rest. Unmarked numbers belong to inactive results. Calls come from the whole dose curve; as a rule, active = well fitted activation curve with a large enough effect in the signal ratio, with a control signal flat (not every such curve was filed as active); inconclusive = small, poorly fitted or top-dose-only effect, or effect the other way, or a change in a side signal; inactive = flat fitted curve, though single readings scatter; the % refers to the signal ratio.

Experiment: Cell signaling CRE-BLA (Fsk stim); for activity change, negative = inhibition: % of control where 0% means no effect
Settings: CHO CRE-bla reporter (cAMP response element driving beta-lactamase), forskolin EC10, beta-lactamase ratio; series mostly up to 38.2 µM; activity change, negative = inhibition: at the top concentration
From the text: NIH Molecular Libraries Screening Centers Network [MLSCN]
NIH Chemical Genomics Center [NCGC]
Assay Provider: Marshall W. Nirenberg, U.S. National heart lung & blood institute
Memories persist for different lengths of time, from seconds or minutes to a lifetime. There are two kinds of memory: short-term memory (STM) and long-term memory (LTM). STM lasts for minutes to hours, which maybe mediated by modifications of molecules involved in synaptic functions. LTM lasts for days or longer, and may be due to the formation of new synapses or restructuring of existing synapses. LTM, but not STM, requires gene transcription and synthesis of proteins. CREB (cyclic-AMP Responsive Element Binding Protein) is one of the candidates plays an important role for enhancement of some types of LTM. CREB, a family of transcription factors, regulates the transcription of genes containing cAMP Responsive Elements (CRE). CRE is a nucleotide sequence often found in the promoter regions of genes that are binding sites for CREB.
Using a beta-lactamase reporter-gene under control of cAMP responsive element, a cell-based assay [CellSensor(TM) CRE-bla CHO developed by Invitrogen Corp.] was used to measure forskolin-induced signaling. Library compounds were measured for their ability to modulate positively or negatively the action of EC10 NKH 477, a water soluble forskolin, on reporter gene activity. Compounds were screened in a titration series in 1536-well format. Positive and negative modulators were identified based on the AC50 values derived from the screening data.
NCGC Assay Protocol Summary
2000 cells/5uL in Opti-MEM medium containing 0.5% dialyzed FBS, 0.1 mM NEAA, 1 mM sodium pyruvate and 10 mM HEPES was dispensed into 1536-well plates and cells were cultured at 37 degrees Celsius overnight. […] And then the plates were incubated at 37 degrees Celsius for 3 hours. 1 uL of CCF4-dye mixture was added to each well. After incubated at room temperature for 2 hours the plates were measured on an EnVision plate reader at Excitation 405nm, Emission1=460nm and Emission 2=530nm. The %Activity was determined from the ratio of 460nm/530nm.
Keywords: NIH Roadmap, MLSCN, MLSMR, qHTS, NCGC, CRE, beta-lactamase reporter-gene assay.
Potency is the fitted concentration of half-maximal effect.

**Q.** With C=CCNC(=O)C1CC=CCC1C(=O)O (stereo unspecified) as the molecule, how does the “activity change, negative = inhibition” value read?
**A.** 2.51%

**Q.** With CCOC(=O)N1CCN(C(=O)C2CCN(c3ncnc4c3sc3cccc(F)c34)CC2)CC1 as the molecule, how does the “activity change, negative = inhibition” value read?
**A.** 5.74%

**Q.** With CCc1nnc(NC(=O)c2cccs2)s1 as the molecule, how does the “activity change, negative = inhibition” value read?
**A.** -1.45%

**Q.** With O=C(NC1CCN(Cc2ccccc2)CC1)c1ccccc1F as the molecule, how does the “activity change, negative = inhibition” value read?
**A.** -2.83%

**Q.** Which “activity change, negative = inhibition” value does the source give for CCC[C@@H]1C[C@@]1(CCC)C(NC(=O)c1ccc(-c2ccccc2)cc1)c1cccc(Cl)c1 (stereo partly specified) here?
**A.** 15.6%

**Q.** With COCCn1c(C)cc(C(=O)CSc2ncnc3sc4c(c23)CCC4)c1C as the molecule, how does the “activity change, negative = inhibition” value read?
**A.** 8.37%

**Q.** Which Potency does the source give for Cc1cc(C)c2c(n1)nn1c(-n3ccnc3)cc(C)nc21 here?
**A.** 6.31 µM (active)

**Q.** Which “activity change, negative = inhibition” value does the source give for CC1CCN(c2nc3c(c(=O)[nH]c(=O)n3C)n2CCCc2ccccc2)CC1 here?
**A.** 9.3%

**Q.** For CCOc1cccc(NC(=O)CC#N)c1, which “activity change, negative = inhibition” value is on record?
**A.** -3.19%

**Q.** Which “activity change, negative = inhibition” value does the source give for c1cncc(CNc2ccnc(-c3ccc4c(c3)OCO4)n2)c1 here?
**A.** -27%

**Q.** With COc1ccc(C2C(C#N)=C(N)Oc3n[nH]c(C)c32)cc1CN1CCN(c2ccc(F)cc2)CC1 (stereo unspecified) as the molecule, how does the “activity change, negative = inhibition” value read?
**A.** -10.6%

**Q.** With CCOc1ccccc1/C=c1\sc2nc(-c3ccco3)nn2c1=O as the molecule, how does the “activity change, negative = inhibition” value read?
**A.** -11.2%

**Q.** With Cc1cc(C)nc(-n2nc(C)cc2NC(=O)c2ccc(Br)o2)n1 as the molecule, how does the Potency read?
**A.** 1.26 µM (active)

**Q.** For O=C(OCc1nnc(-c2ccccc2)o1)c1ccc2c(c1)C(=O)N(CCc1ccccc1)C2=O, which “activity change, negative = inhibition” value is on record?
**A.** 14.8%

**Q.** Which activity change, negative = inhibition does the source give for O=C(NCc1ccc(Cl)c(Cl)c1)c1cccnc1 here?
**A.** -25.4% [at 7.6 µM]

**Q.** Which “activity change, negative = inhibition” value does the source give for Cc1c(C)c2c(c(C)c1O)CC[C@@](C)(CN1CCN(c3cc(N4CCCC4)nc(N4CCCC4)n3)CC1)O2 here?
**A.** -4.36%

**Q.** Which “activity change, negative = inhibition” value does the source give for CCOC(=O)C1CCN(C(=O)Nc2ccc(Cl)cc2)CC1 here?
**A.** -3.28%

**Q.** Which Potency does the source give for COCCn1c(=O)c(-c2cccs2)nc2cncnc21 here?
**A.** 12.6 µM (active)

**Q.** For COC(=O)C1C(=O)CC(C)(O)C(C(=O)OC)C1c1ccc2c(c1)OCO2 (stereo unspecified), which “activity change, negative = inhibition” value is on record?
**A.** -1.98%

**Q.** Which “activity change, negative = inhibition” value does the source give for O=C(Nc1ncccn1)c1cccs1 here?
**A.** -3.62%

**Q.** For O=C(O)Cc1ccc(NC(=O)c2cccs2)cc1, which “activity change, negative = inhibition” value is on record?
**A.** -4.51%

**Q.** For CCN(CC)CCN1C(=O)C(=O)/C(=C(/O)c2ccccc2)C1c1ccccc1F (stereo unspecified), which “activity change, negative = inhibition” value is on record?
**A.** 3.78%

**Q.** Which “activity change, negative = inhibition” value does the source give for CC(C)(C)[Si](OCC[C@@H]1C[C@@]1(C)[C@@H](NP(=O)(c1ccccc1)c1ccccc1)c1ccccc1)(c1ccccc1)c1ccccc1 here?
**A.** 19%

**Q.** For COc1ccc(-c2nc3cnc(Oc4ccccc4)nc3n(Cc3cccs3)c2=O)cc1, which Potency is on record?
**A.** 3.98 µM (active)

**Q.** With CC(=O)c1cccc(NC(=O)c2ccncc2)c1 as the molecule, how does the “activity change, negative = inhibition” value read?
**A.** -3.63%

**Q.** Which “activity change, negative = inhibition” value does the source give for CCNC(=S)NCC here?
**A.** 2.82%

**Q.** For COc1ccccc1N1CCN(C[C@@H]2CN3C(=O)N(C)c4ccccc4C3=N2)CC1, which “activity change, negative = inhibition” value is on record?
**A.** -8.31%

**Q.** For CCOC(=O)c1cc(-c2nnc(-c3cc(OC)c(OC)c(OC)c3)o2)c(C)nc1C, which “activity change, negative = inhibition” value is on record?
**A.** 13.5%

**Q.** Which “activity change, negative = inhibition” value does the source give for COc1ccc(OCc2ccc(-c3nc4ccccc4c(=O)n3N)o2)cc1 here?
**A.** 13.7%

**Q.** With Cn1c(=O)c2c(nc(CN3CCOCC3)n2Cc2ccccc2)n(C)c1=O as the molecule, how does the “activity change, negative = inhibition” value read?
**A.** 2.87%

**Q.** For CC1=NC2(CCCc3c2no[n+]3[O-])N(O)C1(C)C (stereo unspecified), which activity change, negative = inhibition is on record?
**A.** 8.65% [at 7.6 µM]

**Q.** For COc1cccc(Cn2c(=O)c(C)nc3cnc(Oc4ccccc4)nc32)c1, which Potency is on record?
**A.** 10 µM (active)

**Q.** Which “activity change, negative = inhibition” value does the source give for O=C(Nc1ccc(-c2nnc(-c3ccccc3)o2)cc1)c1ccc(Br)o1 here?
**A.** -0.431%

**Q.** Which “activity change, negative = inhibition” value does the source give for Cc1nnc2sc(-c3ccco3)nn12 here?
**A.** 4.72%

**Q.** Which “activity change, negative = inhibition” value does the source give for O=C(O)c1nccnc1C(=O)Nc1ccc(Br)cn1 here?
**A.** 1.11%

**Q.** For O=c1c2ccccc2nc(CSc2nnnn2-c2ccccc2)n1-c1ccccc1, which “activity change, negative = inhibition” value is on record?
**A.** -0.982%

**Q.** With CSc1ccc(-c2c(C#N)c(N)nc3c2c(C)nn3-c2ccccc2)cc1 as the molecule, how does the Potency read?
**A.** 10 µM (active)

**Q.** With CCOC(=O)c1cnc2sccn2c1=O as the molecule, how does the “activity change, negative = inhibition” value read?
**A.** -5.25%

**Q.** For CCOc1ncccc1C(=O)OCc1cn2cc(Cl)ccc2n1, which Potency is on record?
**A.** 10 µM (active)

**Q.** For C=CCn1c(C(C)NC(=O)CC)nc2ccccc21 (stereo unspecified), which “activity change, negative = inhibition” value is on record?
**A.** -0.176%

**Q.** Which “activity change, negative = inhibition” value does the source give for COC(=O)C1(Cc2ccccc2)C=C2C(=C(C)C(=O)C2C)CN1 (stereo unspecified) here?
**A.** -7.33%

**Q.** With CCNc1nc(SCCOc2ccccc2)nc(N(C)C)n1 as the molecule, how does the Potency read?
**A.** 3.98 µM (active)

**Q.** For CCNc1nc(NCC)nc(N(C)n2cnnc2)n1, which “activity change, negative = inhibition” value is on record?
**A.** 20.1%

**Q.** With N#Cc1cc2[nH]c(=O)c(=O)[nH]c2cc1[N+](=O)[O-] as the molecule, how does the “activity change, negative = inhibition” value read?
**A.** -12.2%

**Q.** With COc1ccc(-c2nn3c(-c4ccccc4)nnc3s2)cc1OC as the molecule, how does the Potency read?
**A.** 3.16 µM (active)

**Q.** Which “activity change, negative = inhibition” value does the source give for C/C(=C\C(=O)c1cccnc1)Nc1ccc(C)c(C)c1 here?
**A.** 13.6%

**Q.** Which “activity change, negative = inhibition” value does the source give for CCCn1c(-c2ccc(F)cc2)nc2c(NC3CCN(Cc4ccccc4)C3)nc(C)nc21 (stereo unspecified) here?
**A.** 10.1%

**Q.** For COc1ccc(-c2noc(-c3cccc(OC)c3OC)n2)cc1OC, which Potency is on record?
**A.** 2.51 µM (active)

**Q.** With COC(=O)c1ccc(CSc2ccccc2C)o1 as the molecule, how does the “activity change, negative = inhibition” value read?
**A.** -26.7%

**Q.** Which “activity change, negative = inhibition” value does the source give for COc1ccc(N2CCN(C(=O)CSc3ncnc4c3cnn4-c3ccc(OC)cc3)CC2)cc1 here?
**A.** -2.74%

**Q.** With CCOC(=O)CNC(=O)c1nn(-c2cccc(OC)c2)c(=O)c2ccccc12 as the molecule, how does the “activity change, negative = inhibition” value read?
**A.** 14.6%

**Q.** For COc1ccccc1CNc1ncncc1-c1cccc(NS(C)(=O)=O)c1, which “activity change, negative = inhibition” value is on record?
**A.** 8.29%

**Q.** Which “activity change, negative = inhibition” value does the source give for COC(=O)C1(C)C=CC2(CCCCC2)N1C(C)=O (stereo unspecified) here?
**A.** 1.94%

**Q.** Which “activity change, negative = inhibition” value does the source give for CC(=O)N1[C@H](C)C=C[C@]1(Cc1ccccc1)C(=O)NCc1ccccn1 here?
**A.** -6.46%

**Q.** Which “activity change, negative = inhibition” value does the source give for CC1COC2C(O1)N(S(C)(=O)=O)CCN2S(C)(=O)=O (stereo unspecified) here?
**A.** -1.89%

**Q.** With CCCCNc1nc(C)nc2c1nc(-c1ccccc1)n2CCCCN(CC)CC as the molecule, how does the “activity change, negative = inhibition” value read?
**A.** 6.32%
